Assay results published in PubChem BioAssay (Tox21).
Several values for one entry are separate records, joined by “and”; a condition that tells them apart may be missing. Equal entries are not always repeated. Results filed as inconclusive are left out. Activity calls are given as the source filed them. The call rests on the fitted dose curve; in most records, active means well fitted curve in the direction sought with a large enough effect in the repeat runs; inconclusive means weak or mixed curves; inactive means no such curve, though single readings can be large; an effect the other way counts as inactive or inconclusive.

How the values were obtained:
[1] = qHTS RealTime-Glo MT Cell Viability Assay in HEK293 cells - 40 hour (AID 1224874); settings: RealTime-Glo luminescence; max response: active compounds read low; further: nearly all actives have a fitted effect of over 50% in size; further: potency means the concentration at half of the fitted maximal effect
Procedure, shortened: (§1)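 HEK293 + NanoLuc + prosubstrate, 600 cells/well; 5 h, 37 C/5% CO2; compound 23 nL in DMSO by pintool; 37 C; luminescence read at 0, 8, 16, 24, 32 and 40 h time points.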

[2] = A CellTox Green Cytotoxicity Assay to monitor cytotoxicity in HEK293 cells - 24 hour (AID 1224875); further: nearly all actives have a fitted effect of over 45% in size; further: potency means the concentration at half of the fitted maximal effect; on activity change: series mostly up to about 77 µM
Procedure, shortened: (§2)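 Tox21 screen in HEK293: membrane-impermeant cyanine dye fluoresces on binding dead-cell DNA; compound pinned 5 h post-seeding, plates held at 37 C, signal read repeatedly through 40 h.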

[3] = A CellTox Green Cytotoxicity Assay to monitor cytotoxicity in HepG2 cells - 16 hour (AID 1224876); further: nearly all actives have a fitted effect of over 45% in size; further: potency means the concentration at half of the fitted maximal effect
Procedure, shortened: (§3)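 Measurements at 0, 8, 16, 24, 32 and 40 h of treatment captured CellTox Green fluorescence in HepG2 cells that had been co-plated with reagent and preincubated 5 h at 37 C/5% CO2.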

[4] = qHTS RealTime-Glo MT Cell Viability Assay in HepG2 cells - 32 hour (AID 1224877); further: nearly all actives have a fitted effect of over 55% in size; further: potency means the concentration at half of the fitted maximal effect
Procedure, shortened: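 Luminescence read-out: viable HepG2 cells reduce a prosubstrate to a NanoLuc substrate, giving a signal proportional to live cell number. Reads taken at 0, 8, 16, 24, 32 and 40 h of compound exposure at 37 C.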

[5] = A CellTox Green Cytotoxicity Assay to monitor cytotoxicity in HepG2 cells - 24 hour (AID 1224878); further: nearly all actives have a fitted effect of over 45% in size; further: potency means the concentration at half of the fitted maximal effect
Procedure, shortened: as §3

[6] = A CellTox Green Cytotoxicity Assay to monitor cytotoxicity in HepG2 cells - 40 hour (AID 1224879); further: nearly all actives have a fitted effect of over 40% in size; further: potency means the concentration at half of the fitted maximal effect
Procedure, shortened: as §3

[7] = qHTS RealTime-Glo MT Cell Viability Assay in HEK293 cells - 0 hour (AID 1224880); further: top concentration of the series differs between compounds; nearly all actives have a fitted effect of over 45% in size
Procedure, shortened: as §1

[8] = A CellTox Green Cytotoxicity Assay to monitor cytotoxicity in HEK293 cells - 32 hour (AID 1224881); further: nearly all actives have a fitted effect of over 40% in size; further: potency means the concentration at half of the fitted maximal effect
Procedure, shortened: as §2

[9] = A CellTox Green Cytotoxicity Assay to monitor cytotoxicity in HepG2 cells - 0 hour (AID 1224882); further: nearly all actives have a fitted effect of over 35% in size; further: potency means the concentration at half of the fitted maximal effect
Procedure, shortened: as §3

[10] = A CellTox Green Cytotoxicity Assay to monitor cytotoxicity in HepG2 cells - 32 hour (AID 1224883); further: nearly all actives have a fitted effect of over 50% in size; further: potency means the concentration at half of the fitted maximal effect
Procedure, shortened: as §3
On the % scale 0 is the no-effect control and ±100 the full control effect.

Cc1cnccn1
inactive: max response [1] 8.17% | Potency [2] | Potency [3] | Potency [4] | Potency [5] | Potency [6] | Potency [7] | Potency [8] | Potency [9] | Potency [10]

O=c1cccc[nH]1
inactive: max response [1] 12.2% | Potency [2] | Potency [3] | Potency [4] | Potency [5] | Potency [6] | Potency [7] | Potency [8] | Potency [9] | Potency [10]

CCC(=O)CC(C)CC (stereo not given)
inactive: max response [1] 3.72% | activity change [2] 8.11% [at 0.29 µM, active compounds read high] | cytotoxicity increase [3] 5.23% [at 0.29 µM] | activity change, negative = cytotoxic [4] -0.929% [at 0.29 µM] | cytotoxicity [5] 8.2% [at 0.29 µM] | cytotoxicity increase [6] 5.43% [at 0.29 µM] | activity change, negative = cytotoxicity [7] 6.1% [at 0.29 µM] | cytotoxicity increase [8] 9.56% [at 0.29 µM] | cytotoxicity [9] 11.3% [at 0.29 µM] | cytotoxicity increase [10] 8.4% [at 0.29 µM]

O=C1NCCN1CCN1CCC(c2cn(-c3ccc(F)cc3)c3ccc(Cl)cc23)CC1
active: Potency [1] 12 µM | Potency [2] 23.9 µM | Potency [3] 26.8 µM | Potency [4] 26.8 µM | Potency [5] 26.8 µM | Potency [6] 26.8 µM | Potency [8] 23.9 µM | Potency [10] 26.8 µM
inactive: Potency [7] | Potency [9]

CC(C)c1ccccc1N
inactive: max response [1] 0.54% | Potency [2] | Potency [3] | Potency [4] | Potency [5] | Potency [6] | Potency [7] | Potency [8] | Potency [9] | Potency [10]

C=C/C=C/C=C/CCCCC
inactive: max response [1] -0.0339% | activity change [2] 1.62% [at 15.8 µM, active compounds read high] | cytotoxicity increase [3] -3.81% [at 15.8 µM] | activity change, negative = cytotoxic [4] 7.06% [at 15.8 µM] | cytotoxicity [5] -3.54% [at 15.8 µM] | cytotoxicity increase [6] -4.48% [at 15.8 µM] | activity change, negative = cytotoxicity [7] 0.841% [at 15.8 µM] | cytotoxicity increase [8] 13.2% [at 15.8 µM] | cytotoxicity [9] -3.64% [at 15.8 µM] | cytotoxicity increase [10] -4.15% [at 15.8 µM]

c1ccc2c(c1)CCC2
inactive: max response [1] 5.18% | Potency [2] | Potency [3] | Potency [4] | Potency [5] | Potency [6] | Potency [7] | Potency [8] | Potency [9] | Potency [10]

CN1[C@@H]2CC[C@H]1CC(OC(=O)C(CO)c1ccccc1)C2 (stereo not given in full)
inactive: max response [1] -0.934% and 16.5% | Potency [2] | Potency [3] | Potency [4] | Potency [5] | Potency [6] | Potency [7] | Potency [8] | Potency [9] | Potency [10]

CCCCCCCCC(C)=O
inactive: max response [1] 9.37% | Potency [2] | Potency [3] | Potency [4] | Potency [5] | Potency [6] | Potency [7] | Potency [8] | Potency [9] | Potency [10]

Cn1cccc1
inactive: max response [1] 10.4% | Potency [2] | Potency [3] | Potency [4] | Potency [5] | Potency [6] | Potency [7] | Potency [8] | Potency [9] | Potency [10]

CN(C)CCN1CCOCC1
inactive: max response [1] 7.62% | Potency [2] | Potency [3] | Potency [4] | Potency [5] | Potency [6] | Potency [7] | Potency [8] | Potency [9] | Potency [10]

COc1ccccc1C=O
inactive: max response [1] 3.17% | Potency [2] | Potency [3] | Potency [4] | Potency [5] | Potency [6] | Potency [7] | Potency [8] | Potency [9] | Potency [10]

CCN(CC)CCOc1ccc(C(O)(Cc2ccc(Cl)cc2)c2ccc(C)cc2)cc1 (stereo not given)
inactive: Potency [7] | Potency [9]
active: Potency [1] 10.7 µM | Potency [2] 23.9 µM | Potency [3] 23.9 µM | Potency [4] 19 µM | Potency [5] 21.3 µM | Potency [6] 15.1 µM | Potency [8] 23.9 µM | Potency [10] 15.1 µM

CN1CCN(C2Cc3ccccc3Sc3ccc(Cl)cc32)CC1 (stereo not given)
inactive: Potency [7] | Potency [9]
active: Potency [1] 23.9 µM | Potency [2] 21.3 µM | Potency [3] 26.8 µM | Potency [4] 23.9 µM | Potency [5] 23.9 µM | Potency [6] 23.9 µM | Potency [8] 21.3 µM | Potency [10] 23.9 µM

Cc1cn[nH]c1
inactive: max response [1] 7.93% | Potency [2] | Potency [3] | Potency [4] | Potency [5] | Potency [6] | Potency [7] | Potency [8] | Potency [9] | Potency [10]

O=C1C=CC(=O)N1c1ccccc1
active: Potency [1] 11 µM | Potency [2] 12.3 µM | Potency [3] 19.5 µM | Potency [4] 12.3 µM | Potency [5] 13.8 µM | Potency [6] 12.3 µM | Potency [8] 11 µM | Potency [10] 13.8 µM
inactive: Potency [7] | Potency [9]

Cc1cccc(C)n1
inactive: max response [1] -0.971% | Potency [2] | Potency [3] | Potency [4] | Potency [5] | Potency [6] | Potency [7] | Potency [8] | Potency [9] | Potency [10]

CC=O
inactive: Potency [7] | Potency [9]
active: Potency [1] 0.324 µM | Potency [2] 57.5 µM | Potency [3] 57.5 µM | Potency [4] 45.7 µM | Potency [5] 45.7 µM | Potency [6] 25.7 µM | Potency [8] 51.3 µM | Potency [10] 36.3 µM

COC(=O)[C@]1(C)CCC[C@@]2(C)[C@H]1CC=C1C=C(C(C)C)CC[C@@H]12
active: Potency [2] 38.9 µM | Potency [3] 24.5 µM | Potency [5] 24.5 µM | Potency [6] 24.5 µM | Potency [8] 38.9 µM | Potency [9] 24.5 µM | Potency [10] 24.5 µM
inactive: max response [1] -2.95% | Potency [4] | Potency [7]

Cc1ccc(O)cn1
inactive: max response [1] -9.02% | Potency [2] | Potency [3] | Potency [4] | Potency [5] | Potency [6] | Potency [7] | Potency [8] | Potency [9] | Potency [10]
